The target in assay [1] is Rap guanine nucleotide exchange factor 3 (Homo sapiens) (UniProt O95398). The experiment in a line: Confirmatory qHTS for antagonist of cAMP-regulated guanine nucleotide exchange factor 3 (EPAC1) (AID 1645880). Further: nearly all actives have a fitted effect of over 55% in size. Further: potency means the concentration at half of the fitted maximal effect.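 On activity, negative = inhibition: plate controls were DMSO only for no effect and full effect of the ATA control for full effect.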 The settings on record: EPAC1 Rap1B-BODIPY-GDP exchange, fluorescence; activity, negative = inhibition: at 115 µM (top of the series). In short, it runs like this: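 Nucleotide exchange uses 100 nM EPAC1, 250 nM RAP1B-BODIPY-GDP and 50 uM GDP, with compounds in a concentration-titration series. After 5 min at room temperature, fluorescence (480 nm ex/540 nm em) is read every 5 min for 30 min. Data are normalized to control ATA and DMSO.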
Rap guanine nucleotide exchange factor 3 (Homo sapiens), sequence (O95398 whole entry, looked up): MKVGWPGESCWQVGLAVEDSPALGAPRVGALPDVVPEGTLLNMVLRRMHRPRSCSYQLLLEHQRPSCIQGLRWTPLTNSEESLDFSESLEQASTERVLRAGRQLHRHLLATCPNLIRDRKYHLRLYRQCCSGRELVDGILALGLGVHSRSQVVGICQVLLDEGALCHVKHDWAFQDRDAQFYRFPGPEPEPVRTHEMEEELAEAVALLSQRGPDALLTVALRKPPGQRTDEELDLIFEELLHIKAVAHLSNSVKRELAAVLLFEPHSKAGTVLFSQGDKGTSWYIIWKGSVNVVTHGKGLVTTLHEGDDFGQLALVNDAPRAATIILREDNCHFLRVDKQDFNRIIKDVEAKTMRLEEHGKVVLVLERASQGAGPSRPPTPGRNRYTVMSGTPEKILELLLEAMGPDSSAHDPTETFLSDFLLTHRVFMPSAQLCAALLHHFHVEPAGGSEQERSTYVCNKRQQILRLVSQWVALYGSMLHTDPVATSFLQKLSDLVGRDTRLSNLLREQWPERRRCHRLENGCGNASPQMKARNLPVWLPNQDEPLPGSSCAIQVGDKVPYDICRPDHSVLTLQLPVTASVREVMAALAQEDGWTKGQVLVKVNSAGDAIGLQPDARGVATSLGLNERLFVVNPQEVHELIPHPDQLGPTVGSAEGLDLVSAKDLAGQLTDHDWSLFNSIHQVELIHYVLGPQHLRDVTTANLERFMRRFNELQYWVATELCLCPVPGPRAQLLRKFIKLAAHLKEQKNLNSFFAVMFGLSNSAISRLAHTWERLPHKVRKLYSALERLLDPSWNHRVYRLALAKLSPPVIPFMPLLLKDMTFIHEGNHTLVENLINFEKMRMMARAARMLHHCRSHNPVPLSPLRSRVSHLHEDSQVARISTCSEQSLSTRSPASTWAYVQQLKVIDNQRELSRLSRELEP
(In general: Quantitative high-throughput screening tests each substance at several concentrations.)

Assay [2] has the same target. The experiment in a line: Confirmatory qHTS for agonist of cAMP-regulated guanine nucleotide exchange factor 3 (EPAC1) (AID 1645881).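 Further: EPAC1 catalysed release of BODIPY-GDP from Rap1B seen as fluorescence loss; 100% = effect of cAMP agonist control; nearly all actives have a fitted effect of over 75% in size.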
The target is the same in assay [3]. Briefly: Counterscreen qHTS for antagonist of cAMP-regulated guanine nucleotide exchange factor 3 (EPAC1) (AID 1645888).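 Further: fluorescence loss as bound BODIPY-GDP is released from Rap1B; % of control where 0% means no effect.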 In short, it runs like this: (§1)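 Rap1B-BODIPY-GDP 250 nM + GDP 50 uM; cpds 7-pt, final 9.74 nM–152 uM (activator mode) or from 7.32 nM upwards (inhibitor mode); RT; FI 480/540 nm at 5 and 30 min, then ± cAMP, reread.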
(A counterscreen serves to expose hits that act by an unwanted route or on another target.)

The target is the same in assay [4]. The experiment in a line: Counterscreen qHTS for agonist of cAMP-regulated guanine nucleotide exchange factor 3 (EPAC1) (AID 1645889). Further: % of control where 0% means no effect; nearly all actives have a fitted effect of over 40% in size. In short, it runs like this:
as §1

Results filed as inconclusive are left out. Unmarked numbers belong to inactive results. Activity calls are given as the source filed them. The call rests on the fitted dose curve; in most records, active means well fitted curve in the direction sought with a large enough effect; inconclusive means small, poorly fitted or top-dose-only effect, or another doubt; inactive means no such curve, though single readings can be large; an effect the other way counts as inactive or inconclusive.

Take `COc1ccc(N2C(=O)CSC2c2ccccc2F)c(OC)c1` (stereo unspecified): the Potency entry in assay [1], in assay [2], in assay [3] and in assay [4] was “inactive” each time.
Consider `CC1(C(=O)Nc2ccc3c(c2)OCO3)CCN1Cc1cccc2c1OCO2` (stereo unspecified), for which the Potency entry in assay [1] and in assay [2] was “inactive” each time. The activity change, negative = inhibition in assay [3] is -9.44% [at 30.8 µM]. The activation in assay [4] is 19.3% [at 30.8 µM].
For the molecule `CCCC(CNC(C)=O)(C1=CCCCC1)c1ccccc1` (stereo unspecified), the Potency entry in assay [1] and in assay [2] was “inactive” in each case. Besides, the activity change, negative = inhibition in assay [3] is 1.17% [at 30.8 µM]. Besides, the activation in assay [4] was 15.1% [at 30.8 µM].
For the molecule `CCc1ccc([C@@H]2CC=C(C(=O)O)[C@H](c3ccc(Cl)cc3)N2S(=O)(=O)c2ccc(C)cc2)cc1`, the Potency in assay [1] was 50.1 µM (active). Also, the Potency result in assay [2] is “inactive”. The activity change, negative = inhibition in assay [3] is -9.33% [at 30.8 µM]. The activation in assay [4] is 4.76% [at 30.8 µM].
Regarding `O=C(/C=C/c1cccc(Cl)c1Cl)OCC(=O)N1CCOCC1`, the Potency entry in assay [1], in assay [2], in assay [3] and in assay [4] was “inactive” throughout.
For `COC(=O)c1ccccc1C(=O)c1c(C)cc(C)cc1C`, the Potency result in assay [1] and in assay [2] was “inactive” in each case. In addition, the activity change, negative = inhibition in assay [3] was 4.03% [at 30.8 µM]. Besides, in assay [4], the activation is 0.931% [at 30.8 µM].
`CC(C)c1nc2cc(Cl)ccc2n(Cc2ccccc2)c1=O`: the Potency entry in assay [1], in assay [2], in assay [3] and in assay [4] was “inactive” in each case.
On to `COC(=O)c1ccc2nc(-c3ccc(F)cc3)c(Cc3cccc(F)c3)n2c1`, for which the Potency result in assay [1], in assay [2], in assay [3] and in assay [4] was “inactive” in each case.
In the case of `COc1ccc(-c2noc(CN(C(=O)c3c(-c4ccccc4Cl)noc3C)C(C)C)n2)cc1`, the Potency entry in assay [1], in assay [2], in assay [3] and in assay [4] was “inactive” in each case.
As for `Cc1ccc(CN(Cc2ccco2)C(=O)c2ccco2)cc1`, the Potency result in assay [1] and in assay [2] was “inactive” in each case. Also, the activity change, negative = inhibition in assay [3] was -4.7% [at 30.8 µM]. Moreover, the activation in assay [4] is 27.7% [at 30.8 µM].
Consider `CCCCC[C@@H]1C=C(C(=O)O)[C@H](c2ccc(Cl)c(Cl)c2)N1S(=O)(=O)c1ccc(C)cc1`, for which the Potency in assay [1] was 30.1 µM (active). For the same molecule, the Potency entry in assay [2], in assay [3] and in assay [4] was “inactive” each time.
Consider `COC(=O)c1ccc2nc(-c3ccc(F)cc3)c(Cc3ccccc3)n2c1`, for which the Potency result in assay [1] and in assay [2] was “inactive” each time. Besides, the activation in assay [4] was 19.8% [at 30.8 µM].
In the case of `O=C(Cc1c(F)cccc1Cl)Nc1ccc(S(=O)(=O)Nc2nccs2)cc1`, the Potency result in assay [1] and in assay [2] was “inactive” in each case. Further, the activity change, negative = inhibition in assay [3] was 4.41% [at 30.8 µM]. Moreover, the activation in assay [4] is 17.6% [at 30.8 µM].

Values taken from PubChem BioAssay (NCATS).
